Source: PubChem (National Center for Advancing Translational Sciences (NCATS))
Hits are enriched below; roughly 21% of the tested compounds scored in any of these assays.
Shiga inhibitor – blocks Shiga toxin action in Vero cells; 9.2% of 290,000 active; inhibition, % at 38.7 µM; Vero cells, Shiga toxin protein synthesis inhibition reporter; in the data active means inhibition mostly above about 28%, no sharp cut-off; inactive means mostly below about 43%; further: 0% is about no effect
NS1 function inh – blocks influenza NS1 protein function | Potency, µM (titrated, usually from 46.1 µM), without a hit: at the highest dose activity, positive = more growth | 0.4% of 270,000 active; calls by dose curve; further: potency means the concentration at half of the fitted maximal effect; actives are rising curves; nearly all actives have a fitted effect of over 50% in size
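Compounds were scored for reversing the slow growth caused by influenza A NS1 in S. cerevisiae, measured by optical density at 600 nm. Assay medium contained 2% galactose at pH 6.0; NS1-free yeast of the same strain were the positive control.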
Pf growth 48h – P. falciparum growth inhibition at 48 hours (one generation). P. falciparum luciferase growth in erythrocytes, 48 h. Potency, µM (top dose mostly 28.7 µM), inactives show at the highest dose activity change, negative = inhibition, hits mostly inhibitors. 5.9% of 310,000 active. AID 504832; further: potency means the concentration at half of the fitted maximal effect; on the % scale 0 is the no-effect control and ±100 the full control effect
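Parasite viability was followed by luminescence of a genomically integrated firefly luciferase. Cultures held 0.1% parasitemia at 2% hematocrit (final), incubated under 5% CO2 at 37 C.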
Cycloheximide cs – counter-screen hit for Shiga toxin inhibitors, cycloheximide. 12% of 300,000 active. AID 2314. cell reporter, cycloheximide protein synthesis inhibition counterscreen. max response, %; in the data active means max response mostly above about 13%, no sharp cut-off; inactive means mostly below about 14%; further: read at 38.3 µM for the half of the compounds with a filed dose; 0% is about no effect
Pf growth 96h – P. falciparum growth inhibition at 96 hour, primary screen for plastid delayed-death inhibitors; P. falciparum luciferase reporter growth, 96 h; Potency, µM (highest dose often 28.7 µM), for inactives: top-dose activity change, negative = inhibition, actives largely listed as inhibitors; 6.9% of 320,000 active; further: potency means the concentration at half of the fitted maximal effect; on the % scale 0 is the no-effect control and ±100 the full control effect
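Two-generation exposure (96 h) targets delayed-death phenotype. Reporter parasites carrying integrated firefly luciferase, in red cells at 2% hematocrit and 0.05% parasitemia final, kept at 37 C, 5% CO2; luminescence loss indicates inhibition.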
Giardia FBPA inh – inhibitors of Giardia lamblia fructose-1,6-bisphosphate aldolase. purified Giardia FBPA. AID 2451. 0.71% of 290,000 active. Potency, µM (doses to about 59.6 µM), without a hit: at the top dose activity, negative = inhibition, hits mostly inhibitors. A8B2U2; further: potency means the concentration at half of the fitted maximal effect; on the % scale 0 is the no-effect control and ±100 the full control effect; nearly all actives have a fitted effect of over 55% in size
Target sequence (A8B2U2 whole entry, looked up): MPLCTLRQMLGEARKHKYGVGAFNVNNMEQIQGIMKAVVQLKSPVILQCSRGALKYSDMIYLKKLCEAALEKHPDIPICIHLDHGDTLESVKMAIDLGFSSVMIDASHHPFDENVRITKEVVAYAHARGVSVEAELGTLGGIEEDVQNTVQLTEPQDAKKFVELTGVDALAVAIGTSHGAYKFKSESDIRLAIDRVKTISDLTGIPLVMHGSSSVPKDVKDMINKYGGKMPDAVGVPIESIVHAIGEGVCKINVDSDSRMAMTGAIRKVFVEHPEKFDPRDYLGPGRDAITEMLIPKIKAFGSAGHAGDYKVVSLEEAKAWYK
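40 nM FBPA preincubated 10 min at RT with compound (up to 57.5 uM final), then substrate plus GAPDH/TPI/NAD/arsenate coupling and diaphorase/resazurin added. Fluorescence read after 20 min at RT, 525/598 nm.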
Numbers without * were called inactive; i = inactive; ? = inconclusive; . = no result shown; + = active, no number; [ ] = dose if it differs, or a comment. Unless noted, the call rests on the fitted dose curve; in most records, active means well fitted curve in the direction sought with a large enough effect; inconclusive means small, poorly fitted or top-dose-only effect, or another doubt; inactive means no such curve, though single readings can be large; an effect the other way counts as inactive or inconclusive.

SMILES | Shiga inhibitor | NS1 function inh | Pf growth 48h | Cycloheximide cs | Pf growth 96h | Giardia FBPA inh
COc1cccc(/C=N/NC(=O)c2cnccn2)c1OC | 50* | 4% | 10% | 17* | 141% | -2%
O=C(CSc1nc2ccccc2c(=O)n1-c1ccc(F)c(Cl)c1)Nc1cccc(S(=O)(=O)N2CCOCC2)c1 | 17 | ? | ? | -5 | 4.1µM* | 0%
CCOC(=O)c1c(C)[nH]c(C)c1S(=O)(=O)NC(CC)CN1CCOCC1 (centres undefined) | -6 | -2% | 29% | -4 | 119% | 7%
CCc1ccc(-c2cc(C)no2)cc1S(=O)(=O)Nc1cc(C)on1 | 14 | -24% | 11% | -3 | ? | -18%
Cn1cc(C(=O)c2ccc(Cl)cc2Cl)cc1C(=O)N/N=C(\N)COc1ccc(F)cc1 | -4 | -58% | ? | 9 | . | 23%
COC(=O)N1C2CC3(C)CC(=O)CC1(C)C3c1ccccc12 (centres undefined) | . | . | . | . | . | 4%[12.9 µM]
O=C(Nc1ccc(F)cc1)/C(Cl)=C/c1ccccc1 | 62* | -10% | 94% | 40* | 6% | -8%
COc1cc([C@@H]2CC=C(C(=O)O)[C@H](c3ccccc3F)N2S(=O)(=O)c2ccc(C)cc2)cc(OC)c1OC | . | . | 10µM* | . | 10µM* | .
Cc1ccc(Cn2c(/C=C/c3ccco3)nc3ccccc32)cc1 | 161* | -16% | -13% | 103* | ? | -11%
C=CC(=O)Nc1sc2c(c1C(N)=O)CCCC2 | . | . | ? | . | 40% | .
COc1cc(OC)c(N(C)S(=O)(=O)c2cccc(C(=O)Nc3nc(C)cs3)c2)cc1Cl | . | . | 13µM* | . | ? | .
CCCC(C)NC(=S)NC(=O)c1cc(S(=O)(=O)N2CCOCC2)ccc1C (centres undefined) | 23 | 7% | ? | -4 | ? | ?
COCCNC(=O)COC(=O)c1ccc(OCC(=O)Nc2ccccc2OC)c(OC)c1 | 18 | 1% | 207% | -4 | 14% | 1%
O=C(COc1ccc(S(=O)(=O)N2CCCCC2)cc1)NCc1ccncc1 | -29 | -6% | -12% | -1 | -1% | 4%
C/C(N)=C(/C#N)C(=O)CN1C(=O)NC(Cc2c[nH]c3ccccc23)C1=O (centres undefined) | 17 | 5% | . | 13 | 23% | -8%
COc1cc(/C=N/O)ccc1OCc1ccccc1Cl | 86* | -1% | i | 48* | -13% | -8%
CC(C)Sc1nc(O)c(Cc2ccccc2)c(=O)[nH]1 | 7 | -21% | 17% | -2 | . | 7%
CCN(CC)S(=O)(=O)c1ccc(N2CCOCC2)c(NC(=O)c2cnccn2)c1 | 11 | -7% | 8.3µM* | 0 | 12µM* | 0%
C#Cc1ccc([C@@H]2C=C(C(=O)N3CCN(Cc4ccccc4)CC3)O[C@H](OCCCCO)C2)cc1 | 8 | -6% | ? | -2 | ? | -7%
C=C(C)Cn1c(-c2ccc(OC)cc2)nc2ccccc21 | 1 | -177% | -26% | 15 | 1% | -4%
COc1cccc(-c2ccc(SCC(=O)N3CCOCC3)nn2)c1 | 22 | . | 20% | 2 | -10% | -5%
CCSc1nnc2nc3[nH]c4c(C)cccc4c3nn12 | 62* | . | 65% | 40* | 3% | 3%
c1ccc2c(-c3csc(-c4ccncc4)n3)c[nH]c2c1 | 96* | -42% | -55% | 45* | ? | -13%
O=C(COc1ccc(/C=N/NC(=O)c2ccncc2)cc1)Nc1ccccc1 | 26 | -8% | 20% | 4 | -10% | 5%
CCOC(=O)c1ccc(NS(=O)(=O)N2CCCCCC2)cc1 | 74* | -30% | 50% | 32* | . | 0%
Cc1nc2ccccc2c(=O)n1-c1ccc([N+](=O)[O-])cc1 | 64* | 8% | -7% | 42* | 15µM* | 5%
CCOC(=O)C(C)Oc1ccc(=O)n(-c2ccccc2)n1 (centres undefined) | -5 | 1% | -2% | -2 | 1.9µM* | 8%
Cc1oc(-c2ccccc2Cl)nc1CS(=O)CC(=O)NCc1cccs1 (centres undefined) | -2 | -7% | . | 1 | -17% | 2%
